Among all 3,200 compounds or so, about 2,600 (81%) were called active. The set was probably picked from earlier hits. Only a sample is shown. A number with no mark means an inactive call.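 The calls were made as follows: active = activation above the all-compound mean plus 3 SD, ignoring values outside control-based bounds (cut at about 4.8% in these data); inactive = the rest.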

The nature of this assay: EDANS-DABCYL substrate optical interference, artefact control for kallikrein-7 zymogen activator project, biochemical, fluorescence intensity, high throughput (AID 686952).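 Also: value is the 4 h activation minus the activation read at time zero.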 Conditions: no enzyme, 4 h, at 7 µM, hits give high values, solvent 0%, active enzyme control 100%.
As for `Cc1cc(C)c(C#N)c(SCC(=O)NN2CC(=O)N(c3ccccc3F)CC2=O)n1`, the activation was 58.1% (active).
With `Cc1nn(-c2ccccc2)c(C)c1NC(=O)COC(=O)c1cc(Cl)ccc1O` the figure was 23.3% (active); with `Cc1coc2c1c(C)cc1oc(=O)c(CC(=O)NCC(=O)N[C@H](C(=O)O)C(C)C)c(C)c12`, 34.8% (active); with `CC(=O)N1CCN(C(=O)c2cc(-c3ccc(C)o3)nc3ccccc23)CC1`, 66.4% (active).
For the compound `Clc1ccc(-c2cccc3nccn23)cc1`, the activation was 11.3% (active).
As for `CC(=O)Nc1cc2ccc(OC(C)=O)cc2oc1=O`, the activation is 127% (active).
As to `O=C(O)c1ccc2c3c(cccc13)C(=O)N(OS(=O)(=O)c1ccccc1)C2=O`, the activation was 103% (active).
With `CN(C)CCN1CCN(c2cc(-c3cccc(Cl)c3)nc3ccnn23)CC1` the figure was -1.14%.
With `Cc1cccc(C)c1NC(=O)C(c1ccccc1)N1CC(=O)Nc2ccccc21` (configuration not stated) the figure was 24.8% (active); with `CC(=O)Nc1nc(C)c(-c2csc(Nc3ccc(S(N)(=O)=O)cc3)n2)s1`, 46.5% (active).
Regarding `CC(OC(=O)c1ccccc1NCCO)C(=O)Nc1ccnn1C(C)C` (configuration not stated), the activation is 29.3% (active).
On to `COc1cc2c(cc1OC)C(C(C)C)=NC(C)(C)C2`, for which the activation is 72.2% (active).
With `COc1cccc(OCc2cc(/C=N/NC(=O)c3nc(Cl)c(Cl)c(N)c3Cl)ccc2OC)c1` the figure was 59.5% (active).
Turning to `COc1ccc(CNC(=O)COC(=O)C2=Cc3ccccc3OC2)cc1`, the activation was 11.3% (active).
For the compound `O=C(O)c1ccc2c(c1)C(=O)N(c1ccc(/C=C/C(=O)c3ccccc3)cc1)C2=O`, the activation is 722% (active).
With `CCN1CCN(C(=O)Cn2nc(C)n3c(cc4c(OC)cccc43)c2=O)CC1` the figure was 29.8% (active); with `CN(C)C(=O)c1coc2nc3ccccc3nc12`, 110% (active).
With `CCC1=C(C(=O)OC)C(c2cc(OC)ccc2OC)C(C#N)=C(N)O1` (configuration not stated) the figure was 32.6% (active); with `CC1(C)CN(c2ccc(-c3ccnc4ncnn34)cc2)C1=O`, 68.4% (active); with `CCN1CCCC1CNC(=O)c1cc2cc(OC)c(OC)cc2[nH]1` (configuration not stated), 22.6% (active).
For `CCOc1ccc(N2C(=O)CC(N(O)c3ccccc3)C2=O)cc1` (configuration not stated), the activation is 188% (active).
With `COCC(=O)Nc1nnc(COc2ccccc2)s1` the figure was 1.67%; with `COC(=O)c1c(C)c(C)nc(N)c1C#N`, 63.7% (active).
Consider `COc1c(N2CCN(C(=S)Nc3ccccc3F)C(C)C2)c(F)cc2c(=O)c(C(=O)O)cn(C3CC3)c12` (configuration not stated), for which the activation is -26%.
For the compound `CN(C)Cc1c(O)ccc2c(=O)c(-c3ccccc3Cl)coc12`, the activation is 83.7% (active).
As to `CNC(=O)COC(=O)c1cc(-c2ccc(OC)cc2)nc2ccccc12`, the activation was 97.4% (active).
As to `COc1cc(/C=N\NC(=O)c2nonc2N)c(OC)cc1Br`, the activation was 74% (active).
With `CN(C(=O)COc1ccccc1)c1nnc(-c2ccncc2)s1` the figure was 107% (active).
As for `COc1cccc(NC(=O)CN(C)C(=O)/C=C/c2cc(OC)ccc2OC)c1`, the activation is -114%.
With `COCc1cc(=O)[nH]c2cc(NC(=O)C(F)(F)F)c(C)cc12` the figure was 232% (active).
Take `COC(=O)Cc1cc(=O)oc2c(C)c(O)ccc12`: the activation is 76.7% (active).
As to `O=C(O)c1cccnc1Sc1ncnc2sc3c(c12)CCC3`, the activation is 15.9% (active).
Consider `O=C(NCCN1CCOCC1)c1cc(-c2cccs2)nc2ccccc12`, for which the activation is 31.9% (active).
With `COc1ccc(CCNC(=O)Nc2ccc3c(c2)c(=O)n(C)n3C)cc1OC` the figure was 22.7% (active).
On to `CCCCN(CCCC)CC(O)Cn1c2ccccc2c(=O)c2ccccc21` (configuration not stated), for which the activation was 16.2% (active).
Turning to `COCC(C)OC(=O)c1c(N)n(CCCN2CCOCC2)c2nc3ccccc3nc12` (configuration not stated), the activation is 19% (active).
As to `COc1cc(C(=O)N2C(=O)c3cccc(N)c3C2=O)cc(OC)c1OC`, the activation was 122% (active).
For `CCOCCCNC(=O)c1cc2c(=O)n3ccccc3nc2s1`, the activation is 68.6% (active).
Turning to `Cc1cc(=O)oc2c3c(cc(OCC(=O)N[C@H](C(=O)O)c4ccccc4)c12)OC(C)(C)CC3`, the activation was 49.3% (active).
Take `COc1ccc(-c2cc(C(=O)n3cnc4ccccc43)c3ccccc3n2)cc1`: the activation is 53.3% (active).
With `CNc1cncc(-c2cccc(C(=O)N3CCOCC3)c2)n1` the figure was 37.5% (active).
Turning to `CCOC(=O)NN1C(=O)c2ccccc2NC1c1cccc(O)c1` (configuration not stated), the activation was 20.4% (active).
